# Data reported in PMC4336329 (PLoS ONE, 2015).
# About 14,000 (4.5%) of roughly 310,000 compounds showed an effect of 50% or more. Effects have a minus sign here. What follows is part of a selection rich in strong results, with near analogues and random picks from the rest.
# Target: human ether-à-go-go-related gene (hERG) potassium channel (human, UniProt Q12809)
# Assay: primary screen, population patch clamp on CHO cells stably expressing hERG; higher = less effect of the substance
# 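Note: peak tail current of the secondary pulse compared with the same well before compound.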
# Sequence of human ether-à-go-go-related gene (hERG) potassium channel (Q12809 whole entry, looked up): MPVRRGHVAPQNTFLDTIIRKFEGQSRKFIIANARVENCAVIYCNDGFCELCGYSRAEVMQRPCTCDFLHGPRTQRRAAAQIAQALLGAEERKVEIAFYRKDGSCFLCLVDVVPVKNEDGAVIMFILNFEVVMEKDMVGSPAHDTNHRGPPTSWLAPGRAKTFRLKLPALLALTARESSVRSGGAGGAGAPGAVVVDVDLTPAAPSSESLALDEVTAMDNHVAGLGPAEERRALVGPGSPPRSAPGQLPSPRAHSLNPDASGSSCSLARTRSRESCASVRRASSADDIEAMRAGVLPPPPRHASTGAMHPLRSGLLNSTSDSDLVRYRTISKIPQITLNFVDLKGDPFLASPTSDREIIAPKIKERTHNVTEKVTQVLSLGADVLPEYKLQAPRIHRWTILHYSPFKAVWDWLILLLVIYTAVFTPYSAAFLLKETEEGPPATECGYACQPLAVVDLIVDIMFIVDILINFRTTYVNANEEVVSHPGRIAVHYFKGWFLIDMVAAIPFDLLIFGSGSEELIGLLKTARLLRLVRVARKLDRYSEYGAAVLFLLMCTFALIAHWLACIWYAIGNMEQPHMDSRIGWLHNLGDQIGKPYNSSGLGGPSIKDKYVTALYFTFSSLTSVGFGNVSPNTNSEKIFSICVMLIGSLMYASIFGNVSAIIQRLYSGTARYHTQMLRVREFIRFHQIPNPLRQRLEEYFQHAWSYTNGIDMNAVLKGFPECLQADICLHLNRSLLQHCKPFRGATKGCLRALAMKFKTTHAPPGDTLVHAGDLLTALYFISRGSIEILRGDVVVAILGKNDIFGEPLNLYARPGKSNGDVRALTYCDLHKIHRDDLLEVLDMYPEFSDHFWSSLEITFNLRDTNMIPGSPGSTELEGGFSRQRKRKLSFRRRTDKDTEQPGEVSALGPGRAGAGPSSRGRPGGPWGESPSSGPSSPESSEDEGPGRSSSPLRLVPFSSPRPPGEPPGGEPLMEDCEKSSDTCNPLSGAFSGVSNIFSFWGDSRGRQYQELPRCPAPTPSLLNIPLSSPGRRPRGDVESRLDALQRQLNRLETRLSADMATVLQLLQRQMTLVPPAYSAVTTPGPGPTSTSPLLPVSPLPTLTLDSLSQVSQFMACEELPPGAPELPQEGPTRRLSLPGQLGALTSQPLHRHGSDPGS
row,SMILES,"hERG current change (%, negative = inhibition) at 10uM"
1,c1coc(CN=C2NC(=NCc3ccco3)c3ccccc32)c1,-66.4%
2,O=C(NC1CCc2ccccc21)c1cc(COc2ccc(F)cc2F)on1 (centres unmarked),16.5%
3,COC(=O)Cc1c[nH]c2cccc(OCC(O)CN(Cc3ccccc3)C(C)C)c12.O=C(O)c1ccccc1O (centres unmarked),-63%
4,Cn1cc(CN2CCC(O)CC2)c(-c2ccc(Oc3ccccc3)cc2)n1,-23.7%
5,C=CCNc1nc(C(=O)OCC)nc2ccccc12,11.1%
6,Cc1cc(Cl)ccc1C(=O)C1CCCN(C(=O)c2cnn(C(C)C)c2)C1 (centres unmarked),-17.7%
7,c1ccc2c(c1)ncn2-c1ncnc2sc3c(c12)CCCC3,-27.2%
8,COc1ccc(S(=O)(=O)NCc2cccnc2)cc1OC,17.1%
9,CCCCC(C(=O)O)C(C)CC(=O)NNC(=O)c1ccco1 (centres unmarked),13.2%
10,Cc1ccc(Nc2nc(N)c([N+](=O)[O-])c(N3CCC(C)CC3)n2)cc1C,7.13%
11,Cl.c1ccc2c(N3CCOCC3)nc(N3CCOCC3)nc2c1,-19.4%
12,COc1cccc(CSc2nc3nc(C)cc(C)n3n2)c1,-4.72%
13,O=C(NC1CCN(Cc2ccc(Cl)cc2Cl)CC1)c1ccccc1,-53.9%
14,O=C(O)CC/C(=N\NC(=O)CNC(=O)c1ccc(F)cc1)c1ccccc1,9.42%
15,CCn1c(CSc2nc(C)cc(C)n2)nnc1SCC(=O)Nc1nc(-c2ccccc2)cs1,-9.09%
16,CCOc1ccc(-n2c(C)nc3cc(C(=O)NCC4CCCO4)ccc32)cc1 (centres unmarked),-15.2%
17,CCN(CCCNC(=O)COc1cc(=O)n(C)c2ccccc12)c1cccc(C)c1,-51%
18,CN(C)C(=O)CSc1nc2ccccc2n1Cc1ccccc1,-11.8%
19,O=C(COc1cccc([N+](=O)[O-])c1)NN1C(=O)c2ccccc2C1=O,-5.95%
20,COc1cc2c(cc1Cl)/C(=C\CCN(C)C)c1ccccc1S2.O=S(=O)(O)O,-35.4%
21,O=C(O)c1ccccc1CSc1nnnn1-c1ccccc1,12.6%
22,Cc1ccc(S(=O)(=O)N(C)CC(=O)Nc2ccncc2)cc1,-8.2%
23,CCOC(=O)c1c(C)n(-c2ccc(C)cc2)c2ccc(O)c(CN(C)C)c12.Cl,-74.2%

row,SMILES,"hERG current change (%, negative = inhibition) at 10uM"
1,O=C(CSc1nc2ccccc2c(=O)n1CC1CCCO1)Nc1ccccc1 (centres unmarked),-14.1%
2,O=C(/C=C/c1ccc(Br)cc1)NCCCn1ccnc1,-57%
3,COC(=NC1CCCC1)C(O)c1c[nH]c2ccccc12 (centres unmarked),-1.61%
4,Cc1ccc(NS(=O)(=O)c2cccc(C(=O)NCC(c3ccc(F)cc3)N3CCOCC3)c2)cc1 (centres unmarked),-16.8%
5,CCOc1ccc(-c2nc(CN3CCCCC3CCn3cccn3)c(C)o2)cc1 (centres unmarked),-71.5%
6,CCSC1=N/C(=C\c2ccccc2)C(=O)N1c1ccc(OC)cc1,6.36%
7,CN(C)N1C(N)=C(C#N)C(c2cccnc2)C2=C1CCCC2=O (centres unmarked),-9.73%
8,O=C(CCN1N=C(c2ccccc2)CCC1=O)NCCCN1CCOCC1,21.2%
9,Cc1cc(OC(C)C(=O)NCCCn2ccnc2)c2c(C)c(C)c(=O)oc2c1 (centres unmarked),-76.7%
10,CCOC(=O)C1(CCCc2ccccc2)CCN(S(=O)(=O)N(C)C)CC1,-4.73%
11,Cc1ccc(C(=O)NC2CCCN(c3ccc(C(F)(F)F)cn3)C2)cn1 (centres unmarked),-2.75%
12,CCOc1ccc(NC(=O)c2ccc3[nH]c(=O)c(=O)[nH]c3c2)cc1,16.8%
13,Cc1ccc(S(=O)(=O)Nc2ccc3c(c2)nc(CCN2CCCC2)n3C)cc1,-42.5%
14,Cn1c(=O)n(C)c2cc(NC(=O)COc3ccc(Cl)cc3)ccc21,-59.4%
15,O=C(NC(=O)c1ccccc1)NC1(C(F)(F)F)OCCO1,2.65%
16,Cc1cc(C)n(C(=O)CSc2nc3ccccc3o2)n1,19.3%
17,CCc1cc2c(=O)n(-c3ccccc3)cnc2s1,5.13%
18,CN(C(=O)CN1CCN(c2ccc([N+](=O)[O-])cn2)CC1)c1ccccc1,-49.1%
19,COc1cc2ncnc(NCc3cccc(Cl)c3)c2cc1OC,-63.9%
20,Cc1ccc(C(=O)Nc2cc(S(=O)(=O)N3CCOCC3)ccc2N2CCCC2)cc1,-8.42%
21,Cc1ccc(S(=O)(=O)N2CCN(C(=O)C3CCN(C(=O)c4ccc(F)cc4)CC3)CC2)c(C)c1,-55.7%
22,COC(=O)c1cc(S(=O)(=O)N2CCC(C)CC2)ccc1F,-18%
23,CCc1ccc(NC(=O)NCCN2CCN(c3ccc(OC)cc3)CC2)cc1,-14.1%

row,SMILES,"hERG current change (%, negative = inhibition) at 10uM"
1,O=C(O)CCCC(=O)Nc1ccc(N=Nc2ccccc2)cc1,14.5%
2,Cc1ccc2nc(C)c(C)nc2c1N,8.1%
3,Cn1nc(OCCOc2ccccc2)ccc1=O,-4.45%
4,O=C1c2ccccc2C(=O)N1CCCc1c[nH]c2ccc(Cl)cc12,-19.3%
5,CC(=O)N1CCN(C(=S)NCCc2ccccc2)CC1,-4.66%
6,O=C(CNS(=O)(=O)c1ccccc1)N1CCN(Cc2ccccc2)CC1,5.89%
7,CCN1CCC(N2CCN(c3ccccc3OC)CC2)CC1,11.7%
8,CCC(C)(C)c1ccc(OCC(=O)Nc2ccncc2)cc1,-16%
9,CC1=C(C(=O)N2CCCC(C(=O)c3cccc(C(F)(F)F)c3)C2)OCCO1 (centres unmarked),2.26%
10,Fc1cccc(CSc2nc3ncccc3[nH]2)c1,4.28%
11,O=C(O)C(=O)O.O=C(c1ccco1)N1CCN(Cc2cccc3ccccc23)CC1,-24.3%
12,COc1cc(C(C)=O)ccc1OCC(O)CN1CCN(S(=O)(=O)c2ccccc2)CC1 (centres unmarked),-11.5%
13,COc1cccc(CC2(CO)CCCN(Cc3ccc4c(c3)OCCO4)C2)c1 (centres unmarked),-58.5%
14,CSc1ccccc1OCc1cc(C(=O)N2CCCC(C)C2)no1 (centres unmarked),-0.622%
15,CN1CCN(c2nc3c(c(=O)[nH]c(=O)n3C)n2Cc2cccc3ccccc23)CC1,-27.6%
16,COc1cc(Cl)c(S(=O)(=O)NCCCn2ccnc2)cc1Cl,3.34%
17,O=C(NC1CCN(CCc2c[nH]c3ccccc23)CC1)c1ccccc1,-71.7%
18,C/C(=N\NC(=O)Cn1nc(C)c([N+](=O)[O-])c1C)c1ccco1,26%
19,O=C(CN1C(=O)c2ccccc2C1=O)Nc1cccc(S(=O)(=O)Nc2ccccc2Cl)c1,19.9%
20,CSCCC1NC2(C(=O)Nc3ccc(Cl)cc32)[C@@H]2C(=O)N(C3CCCC3)C(=O)[C@H]12 (some centres unmarked),-8.3%
21,N#C/C(=C\c1ccc(C#N)cc1)C(=O)c1ccccc1,10.7%
22,N#C/C(=C/c1ccccc1[N+](=O)[O-])c1nc(C2CC2)cs1,-12.3%
23,O=c1c2[nH]c3cccc(Cl)c3c2ncn1Cc1ccncc1,-13.6%

row,SMILES,"hERG current change (%, negative = inhibition) at 10uM"
1,COc1ccc(/C=C(/NC(=O)c2ccccc2)C(=O)NCCN2CCOCC2)cc1OC,11.6%
2,CCN(CC)CCNC(C(=O)Nc1cccc(C(C)=O)c1)c1ccccc1.O=C(O)C(=O)O (centres unmarked),-79.1%
3,CCCc1cc(=O)oc2cc(C)cc(OCC(=O)NCCN3CCOCC3)c12,6.05%
4,Cc1ccc(S(=O)(=O)c2cc3c(=O)n4cccc(C)c4nc3n(CC3CCCO3)c2=N)cc1C (centres unmarked),2.35%
5,NC(=S)N=Nc1c(O)n(CCCl)c2ccc(Cl)cc12,9.1%
6,CCOC(=O)c1c([N+](=O)[O-])c(C)[nH]c(=O)c1C#N,21.1%
7,O=C(CN(Cc1ccccc1)S(=O)(=O)c1ccc(Cl)cc1)NCC1CCCO1 (centres unmarked),-9.79%
8,CCOc1ccccc1N1C(=O)NC(=O)C(CCc2ccncc2)(CCc2ccncc2)C1=O,-29.6%
9,Cc1cccc(N2CCN(CC(=O)Nc3ccccc3[N+](=O)[O-])CC2)c1C,-0.256%
10,CSc1ccccc1C(=O)NCC1CCCO1 (centres unmarked),-11.8%
11,CCOC(=O)N1CCN(C(=O)C2COc3ccccc3O2)CC1 (centres unmarked),-2.28%
12,CCN(CC)S(=O)(=O)c1ccc2c(c1)CC(C(=O)N1CCCC1)N2C(C)=O (centres unmarked),1.51%
13,Cc1cc(Cl)ccc1C1=CC(=O)C[C@H](c2ccc(F)cc2)C1,15.7%
14,O=C(CNC(=S)N(CCCN1CCOCC1)Cc1cccs1)NC1CCCCC1,-31.2%
15,CCOc1ccc(C2C(C(=O)NC)=C(C)Nc3nc4ccccc4n32)cc1OC (centres unmarked),11.9%
16,CC(NCc1ccccc1Cl)C(O)c1ccccc1.Cl (centres unmarked),4.31%
17,COc1ccccc1C1C=C(c2ccc(Cl)cc2)Nc2nc(N3C(=O)CCC3=O)nn21 (centres unmarked),-32.8%
18,Cc1ccc(-c2cc(C(=O)O)c3cc(Br)ccc3n2)s1,16.7%
19,COc1ccc(CCn2nnnc2C(c2ccccc2)N2CCN(C)CC2)cc1OC.Cl (centres unmarked),7.37%
20,O=C(O)C(=O)O.O=[N+]([O-])c1ccc(S(=O)(=O)N2CCN(Cc3c[nH]c4ccccc34)CC2)cc1,-54.5%
